ChEMBL document CHEMBL1961873, “Compounds: GSK PKIS; Assays: Nanosyn kinase panel” (2012)

Key:
[1] = target: High affinity nerve growth factor receptor (Homo sapiens) (UniProt P04629); conditions: at 1 µM;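 note: each value is the mean percent inhibition of TRKA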
[2] = target: BDNF/NT-3 growth factors receptor (Homo sapiens) (UniProt Q16620); conditions: at 0.1 µM
[3] = target: BDNF/NT-3 growth factors receptor (Homo sapiens) (UniProt Q16620); conditions: at 1 µM
[4] = target: NT-3 growth factor receptor (Homo sapiens) (UniProt Q16288); conditions: at 0.1 µM
Sequence of NT-3 growth factor receptor (Homo sapiens) (Q16288 32-839 limits assumed): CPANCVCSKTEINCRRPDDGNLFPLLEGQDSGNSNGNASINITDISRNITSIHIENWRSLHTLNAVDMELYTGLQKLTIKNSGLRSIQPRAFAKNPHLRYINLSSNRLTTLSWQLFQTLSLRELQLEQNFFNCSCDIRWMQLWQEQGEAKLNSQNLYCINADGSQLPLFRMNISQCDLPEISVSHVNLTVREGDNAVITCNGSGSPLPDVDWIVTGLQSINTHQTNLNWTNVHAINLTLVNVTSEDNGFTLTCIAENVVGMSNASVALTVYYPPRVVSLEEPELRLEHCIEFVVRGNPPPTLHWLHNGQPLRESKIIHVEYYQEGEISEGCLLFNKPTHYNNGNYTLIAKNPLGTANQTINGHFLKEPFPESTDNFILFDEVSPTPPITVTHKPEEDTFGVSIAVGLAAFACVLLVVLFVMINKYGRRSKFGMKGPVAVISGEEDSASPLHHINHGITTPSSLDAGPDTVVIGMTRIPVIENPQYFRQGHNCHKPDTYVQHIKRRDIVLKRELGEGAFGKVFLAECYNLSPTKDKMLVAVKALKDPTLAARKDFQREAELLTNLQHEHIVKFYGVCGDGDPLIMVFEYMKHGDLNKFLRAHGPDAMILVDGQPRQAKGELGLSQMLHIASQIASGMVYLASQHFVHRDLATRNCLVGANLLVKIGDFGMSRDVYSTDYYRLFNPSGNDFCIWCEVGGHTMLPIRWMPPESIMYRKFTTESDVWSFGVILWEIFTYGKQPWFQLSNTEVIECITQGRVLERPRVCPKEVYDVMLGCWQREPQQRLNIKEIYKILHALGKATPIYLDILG

[5] = target: NT-3 growth factor receptor (Homo sapiens) (UniProt Q16288); conditions: at 1 µM
[6] = target: T1, Tyrosine-protein kinase TXK (Homo sapiens) (UniProt P42681); conditions: at 0.1 µM
T1 sequence (whole entry): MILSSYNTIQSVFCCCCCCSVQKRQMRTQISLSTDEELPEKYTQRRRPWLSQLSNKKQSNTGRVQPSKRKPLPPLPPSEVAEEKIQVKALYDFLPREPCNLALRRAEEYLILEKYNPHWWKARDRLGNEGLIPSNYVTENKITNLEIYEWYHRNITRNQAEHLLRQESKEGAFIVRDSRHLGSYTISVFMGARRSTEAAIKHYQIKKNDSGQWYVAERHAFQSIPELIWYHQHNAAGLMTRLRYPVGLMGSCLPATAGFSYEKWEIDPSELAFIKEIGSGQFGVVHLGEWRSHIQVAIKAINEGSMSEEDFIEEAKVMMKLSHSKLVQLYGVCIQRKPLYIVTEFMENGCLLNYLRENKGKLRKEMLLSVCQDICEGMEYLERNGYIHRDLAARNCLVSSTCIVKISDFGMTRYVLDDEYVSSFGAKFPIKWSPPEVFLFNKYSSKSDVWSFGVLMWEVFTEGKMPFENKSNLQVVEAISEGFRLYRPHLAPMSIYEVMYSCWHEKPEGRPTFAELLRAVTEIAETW

[7] = target: T1, Tyrosine-protein kinase TXK (Homo sapiens); conditions: at 1 µM
[8] = target: Non-receptor tyrosine-protein kinase TYK2 (Homo sapiens) (UniProt P29597); conditions: at 0.1 µM;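 note: each value is a mean of the inhibition readings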
[9] = target: T2, Dual specificity protein kinase TTK (Homo sapiens) (UniProt P33981); conditions: at 1 µM;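 note: reported figures are mean TTK inhibition at 1 µM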
T2 sequence (whole entry): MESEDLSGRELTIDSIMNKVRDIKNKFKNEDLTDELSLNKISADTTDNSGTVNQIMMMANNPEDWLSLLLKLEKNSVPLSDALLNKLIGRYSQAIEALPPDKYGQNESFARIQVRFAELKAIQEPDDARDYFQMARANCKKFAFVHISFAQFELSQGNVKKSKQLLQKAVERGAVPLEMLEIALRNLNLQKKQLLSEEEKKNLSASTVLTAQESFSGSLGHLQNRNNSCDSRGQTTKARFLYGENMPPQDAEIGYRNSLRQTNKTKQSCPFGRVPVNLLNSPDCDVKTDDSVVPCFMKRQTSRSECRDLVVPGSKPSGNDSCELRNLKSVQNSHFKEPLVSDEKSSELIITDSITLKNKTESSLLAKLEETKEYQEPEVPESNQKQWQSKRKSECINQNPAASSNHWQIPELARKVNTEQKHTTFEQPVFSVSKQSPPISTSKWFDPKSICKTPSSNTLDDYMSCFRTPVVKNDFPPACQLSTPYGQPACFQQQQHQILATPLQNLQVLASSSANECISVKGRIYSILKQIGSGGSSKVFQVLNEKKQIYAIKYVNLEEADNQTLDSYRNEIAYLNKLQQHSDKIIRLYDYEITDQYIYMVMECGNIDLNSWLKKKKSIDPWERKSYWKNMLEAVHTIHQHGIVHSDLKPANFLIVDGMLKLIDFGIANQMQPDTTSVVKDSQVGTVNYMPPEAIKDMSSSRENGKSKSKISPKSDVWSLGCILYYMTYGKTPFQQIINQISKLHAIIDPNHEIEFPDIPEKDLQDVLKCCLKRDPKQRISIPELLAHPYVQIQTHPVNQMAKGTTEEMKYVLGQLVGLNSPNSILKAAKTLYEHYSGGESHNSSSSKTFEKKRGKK

[10] = target: T3, Aurora kinase A (Homo sapiens) (UniProt O14965); conditions: at 0.1 µM
T3 sequence (whole entry): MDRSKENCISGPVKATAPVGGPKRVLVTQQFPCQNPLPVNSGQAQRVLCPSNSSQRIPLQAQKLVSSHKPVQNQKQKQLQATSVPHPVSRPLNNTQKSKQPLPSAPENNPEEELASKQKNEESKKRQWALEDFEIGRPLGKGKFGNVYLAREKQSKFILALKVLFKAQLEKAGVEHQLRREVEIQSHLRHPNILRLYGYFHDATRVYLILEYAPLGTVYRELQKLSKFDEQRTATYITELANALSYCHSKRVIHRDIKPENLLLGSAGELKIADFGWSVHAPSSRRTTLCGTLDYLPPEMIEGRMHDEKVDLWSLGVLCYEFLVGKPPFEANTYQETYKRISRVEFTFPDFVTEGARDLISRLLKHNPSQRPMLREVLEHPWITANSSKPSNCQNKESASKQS

[11] = target: T3, Aurora kinase A (Homo sapiens); conditions: at 1 µM
[12] = target: Aurora kinase B (Homo sapiens) (UniProt Q96GD4); conditions: at 0.1 µM
Sequence of Aurora kinase B (Homo sapiens) (Q96GD4 whole entry): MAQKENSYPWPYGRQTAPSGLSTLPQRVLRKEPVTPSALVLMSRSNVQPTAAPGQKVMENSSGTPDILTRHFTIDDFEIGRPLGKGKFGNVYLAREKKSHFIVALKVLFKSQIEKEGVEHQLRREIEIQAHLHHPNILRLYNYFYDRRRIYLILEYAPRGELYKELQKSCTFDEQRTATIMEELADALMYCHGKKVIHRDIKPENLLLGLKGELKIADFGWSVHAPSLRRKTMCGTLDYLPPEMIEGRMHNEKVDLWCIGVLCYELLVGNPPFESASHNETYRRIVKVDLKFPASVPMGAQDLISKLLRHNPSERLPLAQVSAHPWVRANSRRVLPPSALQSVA

[13] = target: Aurora kinase B (Homo sapiens) (UniProt Q96GD4); conditions: at 1 µM
[14] = target: T4, Aurora kinase C (Homo sapiens) (UniProt Q9UQB9); conditions: at 0.1 µM
T4 sequence (whole entry): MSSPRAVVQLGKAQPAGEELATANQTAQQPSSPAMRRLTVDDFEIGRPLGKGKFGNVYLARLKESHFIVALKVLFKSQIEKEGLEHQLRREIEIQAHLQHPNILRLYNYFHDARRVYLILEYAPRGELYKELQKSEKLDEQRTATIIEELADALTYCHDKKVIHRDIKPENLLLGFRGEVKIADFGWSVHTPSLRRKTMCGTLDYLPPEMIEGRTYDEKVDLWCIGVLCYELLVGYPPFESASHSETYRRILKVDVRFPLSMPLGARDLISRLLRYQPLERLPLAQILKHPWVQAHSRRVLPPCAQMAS

[15] = target: T4, Aurora kinase C (Homo sapiens); conditions: at 1 µM
[16] = target: Serine/threonine-protein kinase 10 (Homo sapiens) (UniProt O94804); conditions: at 0.1 µM
Sequence of Serine/threonine-protein kinase 10 (Homo sapiens) (O94804 whole entry, looked up): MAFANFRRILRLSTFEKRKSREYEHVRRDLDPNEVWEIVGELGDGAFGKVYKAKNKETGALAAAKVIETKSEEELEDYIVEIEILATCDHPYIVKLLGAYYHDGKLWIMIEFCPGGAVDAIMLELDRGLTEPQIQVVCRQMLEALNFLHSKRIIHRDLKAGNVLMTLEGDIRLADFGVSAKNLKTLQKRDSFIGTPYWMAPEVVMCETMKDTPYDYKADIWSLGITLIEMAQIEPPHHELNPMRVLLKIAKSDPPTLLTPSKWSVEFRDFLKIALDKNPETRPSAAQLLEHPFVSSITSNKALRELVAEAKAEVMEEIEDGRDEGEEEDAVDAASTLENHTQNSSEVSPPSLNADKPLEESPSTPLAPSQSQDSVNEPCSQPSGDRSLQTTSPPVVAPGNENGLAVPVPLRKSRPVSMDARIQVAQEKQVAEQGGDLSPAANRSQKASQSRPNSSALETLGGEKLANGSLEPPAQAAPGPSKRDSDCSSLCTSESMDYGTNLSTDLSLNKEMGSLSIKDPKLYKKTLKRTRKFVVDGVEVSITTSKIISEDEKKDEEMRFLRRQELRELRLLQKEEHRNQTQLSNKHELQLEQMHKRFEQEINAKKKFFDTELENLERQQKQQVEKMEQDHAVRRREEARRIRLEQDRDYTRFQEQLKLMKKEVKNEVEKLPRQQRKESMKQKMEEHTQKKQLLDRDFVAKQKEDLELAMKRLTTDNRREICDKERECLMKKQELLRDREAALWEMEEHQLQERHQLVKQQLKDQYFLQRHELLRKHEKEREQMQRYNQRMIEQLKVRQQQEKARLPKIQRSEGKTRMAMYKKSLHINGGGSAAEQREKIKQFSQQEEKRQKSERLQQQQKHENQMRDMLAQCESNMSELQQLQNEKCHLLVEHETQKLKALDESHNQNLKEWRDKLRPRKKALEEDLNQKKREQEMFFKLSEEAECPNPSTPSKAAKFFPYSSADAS

[17] = target: Serine/threonine-protein kinase 10 (Homo sapiens) (UniProt O94804); conditions: at 1 µM
[18] = target: T5, Mitogen-activated protein kinase kinase kinase kinase 2 (Homo sapiens) (UniProt Q12851); conditions: at 0.1 µM
T5 sequence (whole entry): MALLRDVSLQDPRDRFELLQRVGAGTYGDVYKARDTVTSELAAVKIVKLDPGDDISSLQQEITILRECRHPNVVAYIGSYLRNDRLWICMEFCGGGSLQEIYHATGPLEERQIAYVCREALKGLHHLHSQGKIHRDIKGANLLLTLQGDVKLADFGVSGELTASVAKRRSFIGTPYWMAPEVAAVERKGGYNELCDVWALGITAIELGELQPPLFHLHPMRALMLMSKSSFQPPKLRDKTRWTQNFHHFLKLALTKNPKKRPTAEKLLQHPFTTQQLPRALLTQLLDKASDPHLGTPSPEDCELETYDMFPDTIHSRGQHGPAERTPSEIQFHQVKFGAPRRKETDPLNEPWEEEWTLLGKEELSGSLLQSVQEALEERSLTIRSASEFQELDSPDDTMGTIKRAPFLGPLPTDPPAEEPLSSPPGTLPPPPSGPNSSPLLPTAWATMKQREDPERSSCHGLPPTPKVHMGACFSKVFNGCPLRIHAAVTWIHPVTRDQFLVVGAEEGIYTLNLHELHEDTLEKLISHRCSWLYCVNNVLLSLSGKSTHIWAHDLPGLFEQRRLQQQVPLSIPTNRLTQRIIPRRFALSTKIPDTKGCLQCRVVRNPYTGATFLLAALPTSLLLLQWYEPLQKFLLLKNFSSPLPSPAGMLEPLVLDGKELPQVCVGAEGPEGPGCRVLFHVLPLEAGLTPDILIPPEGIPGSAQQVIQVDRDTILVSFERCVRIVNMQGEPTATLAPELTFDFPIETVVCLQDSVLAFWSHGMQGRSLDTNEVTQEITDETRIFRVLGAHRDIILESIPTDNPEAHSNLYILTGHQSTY

[19] = target: T5, Mitogen-activated protein kinase kinase kinase kinase 2 (Homo sapiens); conditions: at 1 µM
[20] = target: Mitogen-activated protein kinase kinase kinase kinase 4 (Homo sapiens) (UniProt O95819); conditions: at 0.1 µM
Sequence of Mitogen-activated protein kinase kinase kinase kinase 4 (Homo sapiens) (O95819 2-1239 limits assumed): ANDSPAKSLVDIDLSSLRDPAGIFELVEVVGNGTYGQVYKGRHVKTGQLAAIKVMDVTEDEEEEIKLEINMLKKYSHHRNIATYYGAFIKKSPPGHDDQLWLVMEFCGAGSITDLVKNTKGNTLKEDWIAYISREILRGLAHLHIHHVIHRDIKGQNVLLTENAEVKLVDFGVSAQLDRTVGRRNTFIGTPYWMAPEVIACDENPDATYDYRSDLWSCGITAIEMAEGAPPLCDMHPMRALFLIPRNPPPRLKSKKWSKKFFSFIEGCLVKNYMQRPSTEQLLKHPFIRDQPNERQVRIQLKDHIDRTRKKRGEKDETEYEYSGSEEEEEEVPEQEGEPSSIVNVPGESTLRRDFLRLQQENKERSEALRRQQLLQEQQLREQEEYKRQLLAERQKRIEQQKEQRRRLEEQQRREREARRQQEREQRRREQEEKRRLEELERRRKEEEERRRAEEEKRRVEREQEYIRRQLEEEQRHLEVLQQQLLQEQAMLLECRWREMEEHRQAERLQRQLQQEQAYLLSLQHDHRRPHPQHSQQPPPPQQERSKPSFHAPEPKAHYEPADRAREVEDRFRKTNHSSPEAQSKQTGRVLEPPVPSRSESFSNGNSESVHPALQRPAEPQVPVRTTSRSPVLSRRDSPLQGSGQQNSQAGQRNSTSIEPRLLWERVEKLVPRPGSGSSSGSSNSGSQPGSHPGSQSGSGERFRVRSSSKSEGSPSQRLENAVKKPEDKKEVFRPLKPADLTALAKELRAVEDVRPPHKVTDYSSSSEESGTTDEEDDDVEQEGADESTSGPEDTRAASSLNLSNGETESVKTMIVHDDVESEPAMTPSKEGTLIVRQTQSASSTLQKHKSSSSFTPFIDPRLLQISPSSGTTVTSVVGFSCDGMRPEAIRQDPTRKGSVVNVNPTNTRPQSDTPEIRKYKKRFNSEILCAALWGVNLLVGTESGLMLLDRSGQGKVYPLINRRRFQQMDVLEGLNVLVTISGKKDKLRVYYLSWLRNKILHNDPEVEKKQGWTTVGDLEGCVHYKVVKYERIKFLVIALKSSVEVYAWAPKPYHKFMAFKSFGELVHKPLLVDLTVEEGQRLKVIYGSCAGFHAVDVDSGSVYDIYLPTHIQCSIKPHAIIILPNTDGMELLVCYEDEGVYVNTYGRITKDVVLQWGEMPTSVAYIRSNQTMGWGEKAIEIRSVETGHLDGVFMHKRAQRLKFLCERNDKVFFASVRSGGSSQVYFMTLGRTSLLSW

Sequence of High affinity nerve growth factor receptor (Homo sapiens) (P04629 33-796 limits assumed): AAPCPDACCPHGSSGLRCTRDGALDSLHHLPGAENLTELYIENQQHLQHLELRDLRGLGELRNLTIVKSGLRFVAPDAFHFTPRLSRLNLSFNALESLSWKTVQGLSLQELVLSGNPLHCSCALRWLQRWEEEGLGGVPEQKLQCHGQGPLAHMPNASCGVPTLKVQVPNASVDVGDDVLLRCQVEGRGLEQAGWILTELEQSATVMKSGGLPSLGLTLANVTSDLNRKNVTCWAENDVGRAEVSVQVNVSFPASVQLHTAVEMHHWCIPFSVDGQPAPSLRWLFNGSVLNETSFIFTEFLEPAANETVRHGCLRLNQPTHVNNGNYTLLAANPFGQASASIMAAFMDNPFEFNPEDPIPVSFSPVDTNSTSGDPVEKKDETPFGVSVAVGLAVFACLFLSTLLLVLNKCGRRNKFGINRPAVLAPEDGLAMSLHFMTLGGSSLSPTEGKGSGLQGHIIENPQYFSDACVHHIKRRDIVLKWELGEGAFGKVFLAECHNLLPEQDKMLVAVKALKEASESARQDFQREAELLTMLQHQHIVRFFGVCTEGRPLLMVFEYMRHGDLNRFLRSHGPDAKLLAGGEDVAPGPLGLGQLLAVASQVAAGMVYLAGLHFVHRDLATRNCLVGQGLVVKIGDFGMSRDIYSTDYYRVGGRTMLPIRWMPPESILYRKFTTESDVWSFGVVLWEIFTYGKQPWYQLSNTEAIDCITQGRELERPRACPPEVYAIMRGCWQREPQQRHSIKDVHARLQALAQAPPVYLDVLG
Sequence of BDNF/NT-3 growth factors receptor (Homo sapiens) (Q16620 32-822 limits assumed): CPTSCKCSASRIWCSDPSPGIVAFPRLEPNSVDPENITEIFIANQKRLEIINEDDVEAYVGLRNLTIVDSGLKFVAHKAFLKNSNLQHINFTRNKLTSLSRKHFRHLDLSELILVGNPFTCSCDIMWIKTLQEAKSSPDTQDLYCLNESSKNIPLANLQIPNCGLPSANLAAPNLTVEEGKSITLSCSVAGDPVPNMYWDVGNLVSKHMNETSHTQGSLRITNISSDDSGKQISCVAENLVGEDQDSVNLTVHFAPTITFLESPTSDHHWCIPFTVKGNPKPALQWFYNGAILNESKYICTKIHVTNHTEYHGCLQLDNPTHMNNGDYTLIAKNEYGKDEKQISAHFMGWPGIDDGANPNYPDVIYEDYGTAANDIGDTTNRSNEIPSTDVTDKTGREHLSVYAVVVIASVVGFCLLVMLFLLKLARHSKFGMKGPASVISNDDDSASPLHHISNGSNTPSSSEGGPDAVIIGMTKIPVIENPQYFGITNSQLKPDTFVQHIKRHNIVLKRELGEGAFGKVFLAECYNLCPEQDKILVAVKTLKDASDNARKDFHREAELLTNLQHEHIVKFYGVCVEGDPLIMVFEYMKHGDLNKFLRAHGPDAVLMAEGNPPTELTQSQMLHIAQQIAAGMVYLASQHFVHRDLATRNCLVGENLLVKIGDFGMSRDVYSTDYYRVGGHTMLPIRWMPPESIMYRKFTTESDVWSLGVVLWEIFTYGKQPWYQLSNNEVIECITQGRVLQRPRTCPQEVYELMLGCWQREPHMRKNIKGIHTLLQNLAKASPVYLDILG

Row | Compound | inhibition [1] [%] | inhibition [2] [%] | inhibition [3] [%] | inhibition [4] [%] | inhibition [5] [%] | inhibition [6] [%] | inhibition [7] [%] | inhibition [8] [%] | inhibition [9] [%] | inhibition [10] [%] | inhibition [11] [%] | inhibition [12] [%] | inhibition [13] [%] | inhibition [14] [%] | inhibition [15] [%] | inhibition [16] [%] | inhibition [17] [%] | inhibition [18] [%] | inhibition [19] [%] | inhibition [20] [%]
1 | NC(=O)c1cc(-c2ccc(F)cc2)cc(-c2ccncc2)c1N | -0.4 | 3.69 | 3.15 | 3.87 | 2.92 | 3.85 | 12.4 | -2.58 | 11.4 | 3.42 | 4.02 | 2.72 | 3.54 | -0.44 | -4.53 | 6.15 | 5.86 | 0.12 | 2.33 | 4.49
2 | FC(F)(F)c1cccc(Nc2nccc(-c3cnn4nc(-c5ccccc5)ccc34)n2)c1 | -0.33 | 0.37 | 3.54 | -0.78 | 3.9 | -1.01 | 5.95 | -2.57 | 6.07 | 0.08 | 3.33 | 2.71 | 8.1 | 1.82 | 10.2 | 3.86 | 5.68 | 0.58 | 2.4 | 2.1
3 | CCN(CC)Cc1ccc(Nc2nccc(-c3cnn4ncccc34)n2)cc1 | 12.1 | 4.49 | 7.47 | 2.83 | 5.86 | 0.47 | 1.91 | -7.84 | 29.4 | 4.39 | 34.3 | 27.5 | 63.7 | 38 | 84.6 | 7.37 | 18 | 3.21 | 21.2 | 5.41
4 | O=C(Nc1n[nH]c2cc(-c3ccccc3)ccc12)C1CC1 | 4.46 | 1.46 | 6.76 | 0.77 | 7.68 | 8.18 | 17.7 | -4.71 | 6.67 | 1.71 | 13.2 | 4.05 | 3.92 | 0.96 | 9.67 | 4.04 | 19.9 | 1.56 | 4.2 | 33.6
5 | Cc1nnc(-c2ccc(C)c(-c3ccc(C(=O)NCc4ccc(Cl)cc4)cc3)c2)o1 | 3.12 | 3.47 | 1.5 | 2.79 | 1.36 | -0.45 | -1.48 | -6.26 | -0.17 | -1.43 | -4.05 | -0.69 | -2.09 | -2.03 | -9.49 | 2.71 | 6.75 | 1.46 | 1.6 | 5.65
6 | O=C(NCC1CC1)c1ccc(-c2cccc(C(=O)NC3CC3)c2)cc1 | 0.79 | 0.56 | -1.04 | 2.02 | -1.15 | 2.43 | 5.31 | -2.99 | 3.09 | 1.42 | 6.45 | 2.04 | 5.76 | 0.57 | 11.8 | 3.1 | -0.77 | 1.43 | 2.37 | 2.9
7 | O=C1NC(=O)C(c2cccc(Cl)c2)=C1Nc1ccc(Cl)c(C(=O)O)c1 | -0.54 | 0.88 | 1.89 | 1.02 | 2.72 | 2.81 | 2.53 | -0.74 | 9.31 | 2.92 | 8.62 | 0.94 | 8.32 | 5.84 | -0.75 | 4.75 | 6.92 | 0.39 | 2.05 | 2.67
8 | COc1ccc(-c2ccc3c(NC(=O)C4CC4)n[nH]c3n2)cc1 | 2.48 | 1.11 | 5.12 | -0.49 | 5.04 | 2.08 | 2.53 | 0.27 | 8.48 | 1.67 | 9.18 | 3.59 | 5.77 | -5.01 | 8.55 | 4.51 | 8.53 | 1.22 | 0.37 | 5.28
9 | Cc1ccc(NC(=O)c2ccoc2)cc1-c1ccc(C(=O)NCC2CC2)cc1 | 1.15 | 2.58 | 1.82 | 2.37 | 0.07 | -0.38 | 2.18 | -3.59 | 4.41 | 2.28 | 2.57 | 1.19 | 4.85 | 1.82 | 1 | 2.73 | 5.18 | -0.94 | 0.39 | 0.77
10 | COc1ccc(C2=C(N3CCc4ccccc43)C(=O)NC2=O)cc1 | 3.66 | 3.2 | 2.97 | 3.23 | 3.14 | 3.28 | 4.15 | -3.26 | 5.34 | 1.27 | 12.5 | 0.57 | 5.83 | 1.68 | -3.65 | 4.19 | 10.4 | 0.85 | 4.95 | 6.97
11 | Clc1ccc(CNc2nccc(-c3cnn4ncccc34)n2)cc1 | 1.03 | 0.46 | 1.45 | 0.37 | 2.98 | 2.07 | 6.82 | -1.15 | 10.5 | 0.34 | 10.8 | -0.06 | 8.64 | 2.6 | 4.42 | 2.66 | 6.27 | 2.75 | 9.93 | 3.91
12 | c1ccc(Oc2ccc(Nc3ncc(-c4ccccc4)o3)cc2)cc1 | 3.28 | 0.87 | 2.96 | 0.46 | 1.12 | 1.51 | 3.57 | -0.13 | 5.67 | 1.36 | 10.2 | 2.17 | 7.16 | 0.67 | -1.26 | 0.49 | 2.71 | 1.08 | 1.62 | 3.28
